Test results published in PubChem BioAssay (NCATS).
Inconclusive results are not listed. Entries that show only a call come without a potency. The source made the active and inactive calls. Calls follow the shape of the dose curve; as a rule, active = well fitted inhibition curve with a large enough effect; inconclusive = small, poorly fitted or top-dose-only effect, or effect the other way; inactive = flat fitted curve, though single readings scatter.
Potency is read from the fitted curve at half-maximal effect.

What follows are compounds tested against ATP-dependent 6-phosphofructokinase (Trypanosoma brucei brucei) (UniProt O15648) (assay: qHTS Assay to Find Inhibitors of T. brucei phosphofructokinase: hit validation (AID 492961)). Conditions: T. brucei PFK, ADP-Glo luminescence; series mostly up to 51.4 µM.
Chain of ATP-dependent 6-phosphofructokinase (Trypanosoma brucei brucei) (O15648 whole entry, looked up): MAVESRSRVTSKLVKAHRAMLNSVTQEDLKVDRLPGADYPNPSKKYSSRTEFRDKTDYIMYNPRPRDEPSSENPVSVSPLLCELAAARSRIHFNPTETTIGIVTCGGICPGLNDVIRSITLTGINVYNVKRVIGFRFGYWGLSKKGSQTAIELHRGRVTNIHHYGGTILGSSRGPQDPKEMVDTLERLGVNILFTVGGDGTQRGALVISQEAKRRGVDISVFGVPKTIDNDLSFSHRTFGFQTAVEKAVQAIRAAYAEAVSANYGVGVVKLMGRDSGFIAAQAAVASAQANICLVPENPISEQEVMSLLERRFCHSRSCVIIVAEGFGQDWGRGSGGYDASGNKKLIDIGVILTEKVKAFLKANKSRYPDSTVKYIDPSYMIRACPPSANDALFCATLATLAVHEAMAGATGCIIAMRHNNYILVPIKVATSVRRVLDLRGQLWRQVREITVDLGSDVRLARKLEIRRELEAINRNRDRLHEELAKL
Method in brief: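 Inhibition of parasite PFK is measured as reduced ADP formation, quantified via luciferase after ATP depletion. Assay used 0.1 mM ATP, 0.5 mM F6P, 1.25 nM enzyme, 45 min incubation.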
For `Oc1c(Br)cc(Br)cc1Br`, the Potency was “inactive”.
In the case of `OC(O)C(Cl)(Cl)Cl`, the Potency is reported as “inactive”.
In the case of `CN1CCc2cc(Cl)c(O)cc2[C@H]2c3ccccc3CC[C@@H]21`, the Potency is reported as “inactive”.
In the case of `C[C@]12C=CC(=O)C=C1CC[C@@H]1[C@@H]2CC[C@@]2(C)[C@H]1CC[C@]2(C)O`, the Potency is reported as “inactive”.
In the case of `CCNC(=O)NCc1cccc(Cl)c1`, the Potency is reported as 15.8 µM (active).
In the case of `C[C@]12CC[C@H]3[C@@H](CC=C4C[C@@H](O)CC[C@@]43C)[C@@H]1CC[C@@H]2O`, the Potency is reported as “inactive”.
In the case of `CC(C)(C)OC(=O)c1ncn2c1[C@@H]1CCCN1C(=O)c1c(Br)cccc1-2`, the Potency is reported as “inactive”.
For `CC(C)[N+](C)(CCC(C(N)=O)(c1ccccc1)c1ccccc1)C(C)C`, the Potency was “inactive”.
`Cc1ncc2n1-c1ccc(Cl)cc1C(c1ccccc1F)=NC2` was tested, and the Potency was “inactive”.
`CN1C(=O)[C@@H](NC(=O)c2cc3ccccc3[nH]2)N=C(c2ccccc2)c2ccccc21` was tested, and the Potency was “inactive”.
In the case of `CCS(=O)(=O)C(C)(C)S(=O)(=O)CC`, the Potency is reported as “inactive”.
With `CC[n+]1c(-c2ccccc2)c2cc(N)ccc2c2ccc(N)cc21` the Potency was “inactive”.
`Clc1ccc(CO/N=C(\Cn2ccnc2)c2ccc(Cl)cc2Cl)c(Cl)c1` was tested, and the Potency was “inactive”.
With `CCC1(CC)C(=O)NC(=O)NC1=O` the Potency was “inactive”.
With `ClC1=C(Cl)C2(Cl)C(CBr)CC1(Cl)C2(Cl)Cl` (centres undefined) the Potency was “inactive”.
For `C#C[C@]1(O)CC[C@H]2[C@@H]3CCC4=CC(=O)CCC4=C3C=C[C@@]21CC`, the Potency was “inactive”.
With `CN1C(=O)CN=C(c2ccccc2)c2cc([N+](=O)[O-])ccc21` the Potency was “inactive”.
With `O=c1n(Cl)c(=O)n(Cl)c(=O)n1Cl` the Potency was “inactive”.
For `N#Cc1nn(-c2c(Cl)cc(C(F)(F)F)cc2Cl)c(N)c1S(=O)C(F)(F)F` (centres undefined), the Potency was “inactive”.
